Reference: PubChem BioAssay (NCI)
This is part of a sample that, as a whole, favours compounds with a hit. Of some 79,000 tested, about 15% had one in any assay. The source made the active and inactive calls. Rule as the data show it: active = growth inhibition above about 70%; inactive = the rest.

What was measured:
[1] = NCI Yeast Anticancer Drug Screen. Data for the mec2-1 strain (AID 157); details: S. cerevisiae mec2-1 strain, active compounds read high
Method in brief: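 Compounds were applied to mec2-1 yeast cells. Their growth was then compared with that of vehicle-treated cultures to give growth inhibition.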

[2] = NCI Yeast Anticancer Drug Screen. Data for the rad14 strain (AID 159);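 also: 0% = growth of vehicle-treated control cultures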; details: S. cerevisiae rad14 strain growth inhibition, active compounds read high
Method in brief: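 Here, inhibition of yeast growth was measured after compound exposure, using a strain with a genetic defect in DNA damage repair and vehicle-treated cultures as the reference.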

[3] = NCI Yeast Anticancer Drug Screen. Data for the sgs1 mgt1 strain (AID 161);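 also: 0% = growth of cultures given vehicle only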; details: S. cerevisiae sgs1 mgt1 strain, active compounds read high
Method in brief: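 Yeast cells carrying a defined DNA-repair defect were exposed to test compounds. Growth inhibition was measured relative to vehicle-treated controls.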

[4] = NCI Yeast Anticancer Drug Screen. Data for the CLN2oe strain (AID 163);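 also: 0% = growth of vehicle-only control cultures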; details: S. cerevisiae CLN2oe strain, active compounds read high
Method in brief: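 Cells of an engineered yeast line with disturbed cell-cycle regulation are treated with compound. Inhibition of growth is then calculated relative to the vehicle-treated reference.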

[5] = NCI Yeast Anticancer Drug Screen. Data for the cln2 rad14 strain (AID 165);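 also: 0% = growth equal to vehicle treated cultures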; details: S. cerevisiae cln2 rad14 strain, active compounds read high
Method in brief: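 Strain: cln2 rad14 yeast, altered in cell cycle control and DNA damage repair. Read-out: growth inhibition vs vehicle.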

[6] = NCI Yeast Anticancer Drug Screen. Data for the bub3 strain (AID 167); details: S. cerevisiae bub3 mutant strain, active compounds read high
Method in brief: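 Whole-cell yeast assay. The mutant strain was incubated with compounds, and growth inhibition was determined by comparison with vehicle-treated cells.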

[7] = NCI Yeast Anticancer Drug Screen. Data for the wt2 strain (AID 169);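 also: 0% = growth of vehicle-treated yeast cultures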; details: S. cerevisiae wt2 strain growth inhibition, active compounds read high
Method in brief: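 Growth of compound-treated yeast is measured and expressed as inhibition relative to vehicle-only controls.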

[8] = NCI Yeast Anticancer Drug Screen. Data for the mlh1 strain (AID 171);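 also: 0% = growth of vehicle-treated control cultures of the same strain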; details: S. cerevisiae mlh1 strain growth inhibition, active compounds read high
Method in brief: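 Test agents were incubated with yeast bearing a defined DNA damage repair or cell cycle control alteration; values are growth inhibition normalised to vehicle-treated cultures.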

[9] = NCI Yeast Anticancer Drug Screen. Data for the sgs1 strain (AID 173);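 also: 0% = growth of vehicle-only control cultures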; details: S. cerevisiae sgs1 mutant, active compounds read high
Method in brief: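 Strain with an altered DNA repair or cell cycle pathway exposed to compound. Growth then measured. Value = inhibition versus vehicle control.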

[10] = NCI Yeast Anticancer Drug Screen. Data for the mlh1 rad18 strain (AID 175); details: S. cerevisiae mlh1 rad18 strain growth inhibition, active compounds read high
Method in brief: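 A repair-deficient yeast strain is exposed to test compound, and growth is scored relative to vehicle-treated controls.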

[11] = NCI Yeast Anticancer Drug Screen. Data for the rad18 strain (AID 177); details: S. cerevisiae rad18 mutant growth inhibition, active compounds read high
Method in brief: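 DNA-repair-defective yeast; compound treatment; growth inhibition scored against vehicle.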

[12] = NCI Yeast Anticancer Drug Screen. Data for the rad52 strain (AID 147);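 also: 0% = growth of vehicle-treated control cultures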; details: S. cerevisiae rad52 mutant growth inhibition, active compounds read high
Method in brief: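 Growth of repair-deficient yeast cells was compared between compound-treated and vehicle-treated cultures to give percent inhibition.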

[13] = NCI Yeast Anticancer Drug Screen. Data for the wt1 strain (AID 149);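 also: 0% = growth of vehicle-treated wt1 cultures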; details: S. cerevisiae wt1 strain (SPY 50644) growth inhibition, active compounds read high
Method in brief: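 Measured: growth of wt1 yeast under compound versus vehicle treatment, reported as inhibition.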

[14] = NCI Yeast Anticancer Drug Screen. Data for the rad50EPP+ strain (AID 151);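 also: 0% = growth of vehicle-treated control cultures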; details: S. cerevisiae rad50 mutant strain, active compounds read high
Method in brief: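 Measured: growth inhibition of rad50EPP+ yeast. Reference: vehicle-treated controls. Screen uses strains with defined genetic alterations in DNA damage repair or cell cycle control.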

[15] = NCI Yeast Anticancer Drug Screen. Data for the mgt1 strain (AID 153); details: S. cerevisiae mgt1 mutant growth inhibition, active compounds read high
Method in brief: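 Compounds were applied to mgt1 mutant yeast, and growth was then compared against vehicle-treated control cultures to give percent inhibition.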

[16] = NCI Yeast Anticancer Drug Screen. Data for the rad50 strain (AID 155);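 also: 0% = growth of vehicle-only cultures of the same strain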; details: S. cerevisiae rad50 strain growth inhibition, active compounds read high
Method in brief: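 Growth of the mutant yeast was measured after compound exposure and referenced to vehicle-treated cultures.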

[17] = at 5.0 µM (retest, dose inferred, filed as 0.5)
[18] = at 50.0 µM (retest, dose inferred, filed as 5.0)

Measured: growth inhibition

CCCCCCCCCCCC1=C(O)C(=O)C=C(O)C1=O
active: [1]; at 33.0 µM 94% | [1]; [18] 90% | [1]; at 100.0 µM 95% | [2]; at 11.0 µM 80% | [2]; at 33.0 µM 96% | [2]; at 100.0 µM 80% | [3]; [18] 85% | [4]; at 33.0 µM 93% | [4]; at 100.0 µM 91% | [5]; [18] 88% | [6]; [17] 81% | [6]; at 33.0 µM 96% | [6]; [18] 89% | [6]; at 100.0 µM 95% | [7]; at 11.0 µM 79% | [7]; at 33.0 µM 96% | [7]; at 100.0 µM 81% | [8]; at 33.0 µM 93% | [8]; at 100.0 µM 91% | [9]; at 33.0 µM 95% | [9]; at 100.0 µM 89% | [10]; [18] 90% | [10]; at 50.0 µM 72.3% | [11]; at 33.0 µM 95% | [11]; at 100.0 µM 92%
inactive: [1]; [17] 9% | [1]; at 11.0 µM 63% | [1]; at 50.0 µM 37.9% | [2]; at 1.2 µM 2% | [2]; at 3.7 µM 0% | [3]; [17] 30% | [3]; at 50.0 µM 46.9% | [4]; at 1.2 µM -7% | [4]; at 3.7 µM -17% | [4]; at 11.0 µM 63% | [5]; [17] -11% | [5]; at 50.0 µM 35.9% | [6]; at 1.2 µM -10% | [6]; at 3.7 µM -4% | [6]; at 11.0 µM 54% | [6]; at 50.0 µM 57% | [7]; at 1.2 µM 3% | [7]; at 3.7 µM 8% | [8]; at 1.2 µM -12% | [8]; at 3.7 µM -9% | [8]; at 11.0 µM 37% | [9]; at 1.2 µM -19% | [9]; at 3.7 µM -11% | [9]; at 11.0 µM 46% | [10]; [17] 41% | [11]; at 1.2 µM -9% | [11]; at 3.7 µM -6% | [11]; at 11.0 µM 64%

COc1cc2c3c(cccc3c1)C(=O)N(CCN(C)C)C2=O
inactive: [12]; at 1.2 µM -43% | [12]; at 3.7 µM -14% | [12]; at 11.0 µM 20% | [12]; at 33.0 µM 55% | [13]; at 1.2 µM -6% | [13]; at 3.7 µM -11% | [13]; at 11.0 µM -10% | [13]; at 33.0 µM -1% | [13]; at 100.0 µM 2% | [14]; at 1.2 µM -23% | [14]; at 3.7 µM 1% | [14]; at 11.0 µM 8% | [14]; at 33.0 µM 34% | [15]; at 1.2 µM -24% | [15]; at 3.7 µM -22% | [15]; at 11.0 µM -32% | [15]; at 33.0 µM -23% | [15]; at 100.0 µM -7% | [16]; at 1.2 µM 10% | [16]; at 3.7 µM 0% | [16]; [17] 23% | [16]; at 11.0 µM 29% | [16]; at 33.0 µM 61% | [1]; at 1.2 µM -17% | [1]; at 3.7 µM -11% | [1]; [17] 8% | [1]; at 11.0 µM -23% | [1]; at 33.0 µM -19% | [1]; [18] 11% | [1]; at 50.0 µM -5.45% | [1]; at 100.0 µM 9% | [2]; at 1.2 µM -33% | [2]; at 3.7 µM -18% | [2]; at 11.0 µM -24% | [2]; at 33.0 µM -3% | [2]; at 100.0 µM -14% | [3]; [17] 13% | [3]; [18] 23% | [3]; at 50.0 µM -13.1% | [4]; at 1.2 µM -5% | [4]; at 3.7 µM 13% | [4]; at 11.0 µM 25% | [4]; at 33.0 µM 34% | [4]; at 100.0 µM 21% | [5]; [17] 0% | [5]; [18] 3% | [5]; at 50.0 µM -5.5% | [6]; at 1.2 µM -13% | [6]; at 3.7 µM -12% | [6]; [17] 21% | [6]; at 11.0 µM -9% | [6]; at 33.0 µM -10% | [6]; [18] 21% | [6]; at 50.0 µM -34% | [6]; at 100.0 µM -4% | [7]; at 1.2 µM -2% | [7]; at 3.7 µM 1% | [7]; at 11.0 µM -23% | [7]; at 33.0 µM -12% | [7]; at 100.0 µM 5% | [8]; at 1.2 µM -39% | [8]; at 3.7 µM 3% | [8]; at 11.0 µM -19% | [8]; at 33.0 µM -9% | [8]; at 100.0 µM 0% | [9]; at 1.2 µM -21% | [9]; at 3.7 µM -14% | [9]; at 11.0 µM -22% | [9]; at 33.0 µM -15% | [9]; at 100.0 µM -11% | [10]; [17] 42% | [10]; [18] 55% | [10]; at 50.0 µM -50.4% | [11]; at 1.2 µM -34% | [11]; at 3.7 µM -18% | [11]; at 11.0 µM -23% | [11]; at 33.0 µM -15% | [11]; at 100.0 µM -27%
active: [12]; at 100.0 µM 87% | [14]; at 100.0 µM 78% | [16]; [18] 77% | [16]; at 50.0 µM 71.6% | [16]; at 100.0 µM 88%

NC1=NS(=O)(=O)N=C(N)C1=Cc1ccc([N+](=O)[O-])o1
inactive: [12]; at 1.2 µM -23% | [12]; at 3.7 µM -14% | [12]; at 11.0 µM 20% | [13]; at 1.2 µM -20% | [13]; at 3.7 µM -11% | [13]; at 11.0 µM -6% | [13]; at 33.0 µM -18% | [14]; at 1.2 µM 0% | [14]; at 3.7 µM 18% | [14]; at 11.0 µM 64% | [15]; at 1.2 µM 7% | [15]; at 3.7 µM 16% | [15]; at 11.0 µM 12% | [15]; at 33.0 µM 33% | [16]; at 1.2 µM 6% | [16]; at 3.7 µM 21% | [16]; [17] 3% | [16]; at 11.0 µM 42% | [1]; at 1.2 µM -20% | [1]; at 3.7 µM -25% | [1]; [17] -20% | [1]; at 11.0 µM -15% | [1]; at 33.0 µM 10% | [1]; [18] 14% | [2]; at 1.2 µM -7% | [2]; at 3.7 µM -8% | [2]; at 11.0 µM -9% | [2]; at 33.0 µM 1% | [3]; [17] -6% | [3]; [18] 43% | [4]; at 1.2 µM 9% | [4]; at 3.7 µM 0% | [4]; at 11.0 µM -11% | [4]; at 33.0 µM 13% | [5]; [17] -16% | [5]; [18] 25% | [6]; at 1.2 µM 8% | [6]; at 3.7 µM -11% | [6]; [17] 5% | [6]; at 11.0 µM -22% | [6]; at 33.0 µM -27% | [6]; [18] 47% | [6]; at 50.0 µM 68.5% | [7]; at 1.2 µM -41% | [7]; at 3.7 µM -34% | [7]; at 11.0 µM -22% | [7]; at 33.0 µM -6% | [8]; at 1.2 µM -7% | [8]; at 3.7 µM -6% | [8]; at 11.0 µM 2% | [8]; at 33.0 µM 33% | [9]; at 1.2 µM -15% | [9]; at 3.7 µM -10% | [9]; at 11.0 µM 18% | [9]; at 33.0 µM 45% | [10]; [17] 3% | [11]; at 1.2 µM 11% | [11]; at 3.7 µM 17%
active: [12]; at 33.0 µM 82% | [12]; at 100.0 µM 97% | [13]; at 100.0 µM 98% | [14]; at 33.0 µM 88% | [14]; at 100.0 µM 97% | [15]; at 100.0 µM 99% | [16]; at 33.0 µM 78% | [16]; [18] 77% | [16]; at 50.0 µM 88% | [16]; at 100.0 µM 97% | [1]; at 50.0 µM 93.8% | [1]; at 100.0 µM 98% | [2]; at 100.0 µM 97% | [3]; at 50.0 µM 92.7% | [4]; at 100.0 µM 99% | [5]; at 50.0 µM 74.7% | [6]; at 100.0 µM 98% | [7]; at 100.0 µM 98% | [8]; at 100.0 µM 98% | [9]; at 100.0 µM 98% | [10]; [18] 84% | [10]; at 50.0 µM 88.8% | [11]; at 11.0 µM 71% | [11]; at 33.0 µM 89% | [11]; at 100.0 µM 98%
